Experimental findings from PubChem BioAssay (EPA / NIEHS) are described below.

Activity calls are given as the source filed them. Rule for the calls: active = hit-call score of the fitted dose curve at least 0.9, where 1 is the maximum; inactive = score below 0.9.

A short description of test [1]: ATG_CRE_CIS: Attagene CIS-FACTORIAL HepG2 Assay for human cAMP Responsive Element (CRE) binding protein 3 (AID 2282926). The settings on record: HepG2 CRE cis-reporter, Attagene multiplexed mRNA; actives raise or lower the signal. The procedure, abridged:
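Readout: fluorescently labelled reporter transcripts resolved by capillary electrophoresis after RT-PCR, taken 24 h post-dosing in transfected HepG2. Endogenous transcription factor activity drives each cis-element reporter; gain or loss of signal fitted relative to DMSO control.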

Test [2] concerns the target CCAAT/enhancer-binding protein beta (Homo sapiens) (UniProt P17676). The experiment in a line: ATG_C_EBP_CIS: Attagene CIS-FACTORIAL HepG2 Assay for human CCAAT/Enhancer Binding Protein (C/EBP) beta (AID 2282927). The settings on record: HepG2 Attagene cis-factorial transcription factor reporter; actives raise or lower the signal. The procedure, abridged: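 RT-PCR/capillary electrophoresis fluorescence of reporter mRNA, 24 h post-dose, in HepG2 cells carrying transfected cis-promoter reporter units. Bidirectional curve fitting against DMSO baseline captures gain or loss of signal.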

The nature of test [3]: ATG_CMV_CIS: Attagene CIS-FACTORIAL HepG2 Assay for human CMV (Internal Marker) (AID 2282928).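 Note: endpoint acts as a background internal control marker rather than a target.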 To be noted: HepG2 CMV promoter reporter, transcription factor profiling; actives raise or lower the signal. The procedure, abridged:
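Bidirectional fits against DMSO are applied to reporter mRNA, read by RT-PCR with capillary electrophoresis, from HepG2 cells exposed 24 h. The endpoint serves as an internal CMV background marker within the cis-factorial reporter panel.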

A short description of test [4]: ATG_DR4_LXR_CIS: Attagene CIS-FACTORIAL HepG2 Assay for human Liver X Receptor (LXR), DR4 submotif (AID 2282929). The settings on record: HepG2 Attagene DR4 cis-reporter, mRNA transcription; actives raise or lower the signal. The method, boiled down:
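HepG2, transient MRTU transfection, cis-element (DR4) promoter; 24 h compound exposure; total RNA → oligo(dT) RT → PCR → 6-FAM primer extension → HpaI cut → CE. Gain/loss vs DMSO, bidirectional fit.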

The target in test [5] is Aryl hydrocarbon receptor (Homo sapiens) (UniProt P35869). The experiment in a line: ATG_Ahr_CIS: Attagene CIS-FACTORIAL HepG2 Assay for human Aryl Hydrocarbon Receptor (Ahr) (AID 2282930). The settings on record: HepG2 AhR cis-factorial reporter transcription; actives raise or lower the signal. The method, boiled down: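 HepG2 cells transiently transfected with cis-element-driven multiplexed reporter transcription units; endogenous transcription factor activity measured as reporter mRNA 24 h after dosing. RT-PCR, 6-FAM labelling, HpaI digestion, capillary electrophoresis; bidirectional fitting versus DMSO baseline.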

Test [6] is described as follows: ATG_AP_1_CIS: Attagene CIS-FACTORIAL HepG2 Assay for human Activator Protein 1 (AP-1) (AID 2282931). To be noted: HepG2 Attagene cis-factorial AP-1 reporter mRNA; actives raise or lower the signal. The procedure, abridged: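 Transient MRTU transfection of HepG2 → 24 h chemical treatment → RNA isolation, RT-PCR, 6-FAM labelling, HpaI digest → capillary electrophoresis. Fit: bidirectional, DMSO negative control.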

A short description of test [7]: ATG_AP_2_CIS: Attagene CIS-FACTORIAL HepG2 Assay for human Activator Protein 2 (AP-2) (AID 2282932). The settings on record: HepG2 AP-2 cis-reporter, Attagene transcription factor profiling; actives raise or lower the signal. The method, boiled down: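 Cells (HepG2) transfected with promoter-driven reporter constructs, treated 24 h. Total RNA reverse-transcribed, reporter cDNA PCR-amplified, FAM-labelled by primer extension, digested, resolved by capillary electrophoresis. Activity fitted both directions versus DMSO.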

Test [8] can be described thus: ATG_BRE_CIS: Attagene CIS-FACTORIAL HepG2 Assay for human Bone Morphogenetic Protein (BMP) Response Element (BRE) (AID 2282933). The settings on record: HepG2 BMP response element reporter, Attagene transcription factor profiling; actives raise or lower the signal. The method, boiled down:
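Fluorescence-labelled reporter cDNA fragments, separated by capillary electrophoresis, gave the signal for this component of a 52-readout multiplex. HepG2 cells were transfected, exposed to chemicals for 24 h, and compared with DMSO using bidirectional fitting.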

The target in test [9] is Retinoic acid receptor alpha (Homo sapiens) (UniProt P10276). Description: ATG_DR5_RAR_CIS: Attagene CIS-FACTORIAL HepG2 Assay for human Retinoic Acid Receptor Alpha (RARE), DR5 submotif (AID 2282934). The settings on record: HepG2 Attagene cis-factorial RARE DR5 reporter, mRNA; actives raise or lower the signal. The method, boiled down:
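HepG2 cells transiently transfected with multiplexed reporter units under cis (DR5 RARE) promoters, so endogenous transcription factor activity is measured. After 24 h compound exposure, reporter mRNA is quantified by RT-PCR with fluorescent labelling and capillary electrophoresis; bidirectional fitting versus DMSO.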

Test [10] deals with Transcription factor E2F1 (Homo sapiens) (UniProt Q01094). The experiment in a line: ATG_E2F_CIS: Attagene CIS-FACTORIAL HepG2 Assay for human E2F Transcription Factor 1 (AID 2282935). To be noted: HepG2 Attagene cis-reporter, E2F reporter RNA transcripts; actives raise or lower the signal. The method, boiled down:
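First, HepG2 cells were transfected with reporter transcription units. Next, they were dosed for 24 h. Then RNA was isolated, converted to cDNA, PCR-amplified, FAM-labeled, HpaI-digested and analyzed by capillary electrophoresis.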

The nature of test [11]: ATG_E_Box_CIS: Attagene CIS-FACTORIAL HepG2 Assay for human Enhancer Box (E-box) (AID 2282936). To be noted: HepG2 E-box cis-reporter transcription, actives raise or lower the signal. The procedure, abridged:
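Endogenous transcription factor activity was sensed in human HepG2 liver cells through transfected cis-promoter reporter units. After 24 h of dosing, total RNA was reverse-transcribed and reporter cDNA resolved by capillary electrophoresis.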

A short description of test [12]: ATG_M_61_CIS: Attagene CIS-FACTORIAL HepG2 Assay for M61 Transcription Factor (Internal Marker) (AID 2282937). To be noted: HepG2 Attagene CIS-FACTORIAL M61 internal marker reporter; actives raise or lower the signal. The procedure, abridged:
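Human liver HepG2, transient MRTU transfection (cis promoter elements), 24 h compound. Total RNA → oligo(dT) RT → PCR → FAM label → HpaI → CE. Internal background marker; bidirectional fitting, DMSO = baseline.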

The nature of test [13]: ATG_EGR_CIS: Attagene CIS-FACTORIAL HepG2 Assay for human Early Growth Response 1 (EGR1) (AID 2282938). The settings on record: HepG2 Attagene CIS-FACTORIAL EGR reporter mRNA; actives raise or lower the signal. The procedure, abridged:
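Transient transfection of human HepG2 with multiple cis-regulated reporter units, chemical exposure 24 h, total RNA isolated. Reverse transcription, PCR, fluorescent labelling and capillary electrophoresis quantify reporter transcripts; activity fitted bidirectionally against DMSO.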

A short description of test [14]: ATG_M_19_CIS: Attagene CIS-FACTORIAL HepG2 Assay for M19 Transcription Factor (Internal Marker) (AID 2282939). To be noted: HepG2 Attagene CIS-FACTORIAL M19 internal marker reporter; actives raise or lower the signal. The method, boiled down: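 HepG2, MRTU transient transfection, 24 h dosing. Total RNA → RT-PCR → 6-FAM primer extension → HpaI digest → CE fluorescence. Bidirectional curve fit, DMSO negative control.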

Test [15] can be described thus: ATG_Ets_CIS: Attagene CIS-FACTORIAL HepG2 Assay for human Erythroblast Transformation Specific (ETS) (AID 2282941). To be noted: HepG2 ETS cis-reporter transcription, actives raise or lower the signal. The method, boiled down:
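Endogenous transcription factor activity read as reporter mRNA via RT-PCR and capillary electrophoresis, with gain or loss fitted bidirectionally against DMSO. Human HepG2 liver cells, transiently transfected CIS reporter constructs, 24 h exposure.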

The target in test [16] is Hepatocyte nuclear factor 3-beta (Homo sapiens) (UniProt Q9Y261). The experiment in a line: ATG_FoxA2_CIS: Attagene CIS-FACTORIAL HepG2 Assay for human Forkhead box A2 (FOXA2) (AID 2282942). To be noted: HepG2 cis-reporter transcription factor activity, 24 h; actives raise or lower the signal. The method, boiled down:
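Transient MRTU transfection of HepG2 liver cells; 24 h treatment; total RNA → oligo(dT) RT → PCR → FAM primer extension → HpaI cut → CE. Bidirectional fit vs DMSO.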

Test [17] can be described thus: ATG_FoxO_CIS: Attagene CIS-FACTORIAL HepG2 Assay for human Forkhead box O (FoxO) (AID 2282943). To be noted: HepG2 Attagene cis-reporter, FoxO element, mRNA; actives raise or lower the signal. The method, boiled down:
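HepG2 cells transiently transfected with cis-promoter-driven multiple reporter transcription units; 24 h after chemical dosing, reporter mRNA quantified by RT-PCR, fluorescent primer extension, HpaI digestion and capillary electrophoresis. Bidirectional fitting versus DMSO baseline.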

Test [18] is described as follows: ATG_GATA_CIS: Attagene CIS-FACTORIAL HepG2 Assay for human GATA Binding Protein (AID 2282944). To be noted: HepG2 GATA cis-element reporter, Attagene multiplex mRNA; actives raise or lower the signal. The procedure, abridged: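 Cells: HepG2, transiently transfected with cis-regulated reporter transcription units. Exposure: 24 h. Detection: RT-PCR plus capillary electrophoresis of FAM-labeled fragments. Analysis: bidirectional, DMSO as baseline.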

The nature of test [19]: ATG_GLI_CIS: Attagene CIS-FACTORIAL HepG2 Assay for human Zinc Finger Protein GLI1 (AID 2282945). The settings on record: HepG2, Attagene cis-factorial reporter mRNA, GLI element; actives raise or lower the signal. The method, boiled down: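 HepG2 cells transiently transfected with cis-promoter multiplexed reporter units report endogenous transcription factor activity. After 24 h chemical exposure, reporter mRNA was quantified by RT-PCR, 6-FAM labelling, HpaI digestion and capillary electrophoresis, with bidirectional fitting against DMSO.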

Test [20] concerns the target Bile acid receptor (Homo sapiens) (UniProt Q96RI1). The experiment in a line: ATG_IR1_CIS: Attagene CIS-FACTORIAL HepG2 Assay for human Nuclear Receptor Subfamily 1 Group H Member 4 (NR1H4), IR1 submotif (AID 2282946). To be noted: IR1 reporter transcription, actives raise or lower the signal. The method, boiled down:
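Readout: reporter transcript levels by RT-PCR with fluorescent capillary electrophoresis, from HepG2 cells transiently transfected with multiplexed cis-regulated reporters and dosed 24 h. Gain- or loss-of-signal fitted versus DMSO negative control.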

Transcription factor E2F1 (Homo sapiens), sequence (Q01094 whole entry, looked up): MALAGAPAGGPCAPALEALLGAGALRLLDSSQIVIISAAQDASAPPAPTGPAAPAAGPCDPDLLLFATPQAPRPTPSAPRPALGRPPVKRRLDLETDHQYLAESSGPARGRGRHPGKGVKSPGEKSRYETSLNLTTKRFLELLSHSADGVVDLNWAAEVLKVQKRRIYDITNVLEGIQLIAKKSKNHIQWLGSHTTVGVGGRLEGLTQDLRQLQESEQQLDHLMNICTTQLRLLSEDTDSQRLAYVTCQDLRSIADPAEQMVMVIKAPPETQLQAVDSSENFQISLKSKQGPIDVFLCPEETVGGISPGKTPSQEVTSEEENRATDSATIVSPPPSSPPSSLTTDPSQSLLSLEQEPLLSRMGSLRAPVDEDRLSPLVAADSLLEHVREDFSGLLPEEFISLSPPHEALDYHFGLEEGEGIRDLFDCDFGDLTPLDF
Hepatocyte nuclear factor 3-beta (Homo sapiens), sequence (Q9Y261 whole entry, looked up): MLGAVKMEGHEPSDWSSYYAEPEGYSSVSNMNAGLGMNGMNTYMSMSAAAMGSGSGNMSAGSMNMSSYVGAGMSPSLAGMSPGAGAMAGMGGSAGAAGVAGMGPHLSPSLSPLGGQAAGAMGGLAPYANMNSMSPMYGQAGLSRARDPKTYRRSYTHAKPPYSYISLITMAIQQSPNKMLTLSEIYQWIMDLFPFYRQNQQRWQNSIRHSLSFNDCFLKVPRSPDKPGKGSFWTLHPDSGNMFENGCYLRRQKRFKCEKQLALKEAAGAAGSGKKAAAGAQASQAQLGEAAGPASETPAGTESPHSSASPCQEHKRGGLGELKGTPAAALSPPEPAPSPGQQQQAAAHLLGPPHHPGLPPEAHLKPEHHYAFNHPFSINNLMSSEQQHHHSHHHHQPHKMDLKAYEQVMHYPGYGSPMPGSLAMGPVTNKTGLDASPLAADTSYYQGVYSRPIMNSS
Aryl hydrocarbon receptor (Homo sapiens), sequence (P35869 whole entry, looked up): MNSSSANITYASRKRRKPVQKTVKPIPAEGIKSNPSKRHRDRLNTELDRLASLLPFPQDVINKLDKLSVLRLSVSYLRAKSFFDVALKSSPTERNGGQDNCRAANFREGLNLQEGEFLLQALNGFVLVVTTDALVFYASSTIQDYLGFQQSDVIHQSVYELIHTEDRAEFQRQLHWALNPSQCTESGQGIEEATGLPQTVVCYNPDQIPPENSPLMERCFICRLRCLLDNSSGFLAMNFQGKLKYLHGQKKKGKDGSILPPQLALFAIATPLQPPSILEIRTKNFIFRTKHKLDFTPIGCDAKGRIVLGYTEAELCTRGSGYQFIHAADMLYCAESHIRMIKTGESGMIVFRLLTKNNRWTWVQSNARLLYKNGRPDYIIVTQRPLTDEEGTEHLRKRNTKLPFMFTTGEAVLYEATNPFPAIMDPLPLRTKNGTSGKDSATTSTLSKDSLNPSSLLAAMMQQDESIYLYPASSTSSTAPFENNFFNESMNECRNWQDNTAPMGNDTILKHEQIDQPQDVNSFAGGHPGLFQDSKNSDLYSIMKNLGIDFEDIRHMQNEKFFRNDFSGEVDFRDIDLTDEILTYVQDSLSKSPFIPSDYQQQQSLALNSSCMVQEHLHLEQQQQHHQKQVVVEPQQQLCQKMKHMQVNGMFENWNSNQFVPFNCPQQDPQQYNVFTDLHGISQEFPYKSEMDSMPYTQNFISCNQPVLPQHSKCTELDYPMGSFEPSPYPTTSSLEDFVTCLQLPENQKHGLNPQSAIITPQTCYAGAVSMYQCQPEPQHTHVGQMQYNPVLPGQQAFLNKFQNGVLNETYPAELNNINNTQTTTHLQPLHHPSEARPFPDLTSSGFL
CCAAT/enhancer-binding protein beta (Homo sapiens), sequence (P17676 whole entry, looked up): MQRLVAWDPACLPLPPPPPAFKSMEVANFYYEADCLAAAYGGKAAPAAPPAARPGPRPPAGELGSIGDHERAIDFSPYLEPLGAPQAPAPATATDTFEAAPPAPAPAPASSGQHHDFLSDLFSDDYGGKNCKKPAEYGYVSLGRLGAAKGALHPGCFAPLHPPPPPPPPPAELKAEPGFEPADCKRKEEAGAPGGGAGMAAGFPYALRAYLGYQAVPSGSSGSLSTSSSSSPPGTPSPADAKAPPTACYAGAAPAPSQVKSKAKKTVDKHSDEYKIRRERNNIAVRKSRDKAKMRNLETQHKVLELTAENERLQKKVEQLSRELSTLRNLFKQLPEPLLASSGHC
Bile acid receptor (Homo sapiens), sequence (Q96RI1 whole entry, looked up): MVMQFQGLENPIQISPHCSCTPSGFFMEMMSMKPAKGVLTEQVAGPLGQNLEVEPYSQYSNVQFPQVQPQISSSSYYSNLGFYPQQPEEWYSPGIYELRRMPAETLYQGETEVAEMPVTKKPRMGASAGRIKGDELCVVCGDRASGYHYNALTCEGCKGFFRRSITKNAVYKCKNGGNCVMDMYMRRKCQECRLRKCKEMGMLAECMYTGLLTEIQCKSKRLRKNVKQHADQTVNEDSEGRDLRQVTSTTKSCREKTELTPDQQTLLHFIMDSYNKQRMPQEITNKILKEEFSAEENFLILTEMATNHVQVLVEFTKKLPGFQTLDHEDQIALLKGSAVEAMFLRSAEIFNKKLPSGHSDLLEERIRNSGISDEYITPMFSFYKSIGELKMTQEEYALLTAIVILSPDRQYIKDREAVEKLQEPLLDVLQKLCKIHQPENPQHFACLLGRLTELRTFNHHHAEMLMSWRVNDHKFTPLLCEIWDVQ
Retinoic acid receptor alpha (Homo sapiens), sequence (P10276 whole entry, looked up): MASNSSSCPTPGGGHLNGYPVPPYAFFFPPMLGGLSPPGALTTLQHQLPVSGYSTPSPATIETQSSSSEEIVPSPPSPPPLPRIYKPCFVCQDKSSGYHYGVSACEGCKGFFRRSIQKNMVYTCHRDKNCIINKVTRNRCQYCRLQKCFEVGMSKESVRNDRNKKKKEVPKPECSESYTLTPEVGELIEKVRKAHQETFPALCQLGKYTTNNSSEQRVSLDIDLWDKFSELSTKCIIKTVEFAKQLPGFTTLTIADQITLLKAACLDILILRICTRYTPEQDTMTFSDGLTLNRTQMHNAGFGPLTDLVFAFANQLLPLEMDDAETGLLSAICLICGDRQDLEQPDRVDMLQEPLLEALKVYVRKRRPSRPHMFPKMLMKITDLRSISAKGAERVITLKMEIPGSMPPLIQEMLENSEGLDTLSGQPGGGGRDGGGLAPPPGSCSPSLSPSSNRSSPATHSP

Turning to `COc1ccc(CCC(C)=O)cc1`, the compound was classed as inactive in [1], in test [2], in test [3], in test [4], in test [5] and in test [6]. In addition, the call in test [7], in test [8], in test [9], in test [10], in test [11] and in test [12] was inactive. Moreover, the compound was called inactive in test [13], in [14], in [15], in [16], in test [17] and in test [18]. Besides, the result in test [19] and in [20] was inactive.
What is called AC50 is the concentration giving half of the maximal activity seen. For `ClC(c1ccccc1)(c1ccccc1)c1ccccc1`, the compound was called inactive in test [1], in [2], in [3], in test [5], in [6] and in test [7]. Moreover, the outcome in test [8], in test [9], in [10], in test [11], in test [12] and in test [13] was inactive. For the same compound, the outcome in [14], in [15], in [16], in test [17], in [18] and in test [19] was inactive. Also, the compound was classed as inactive in test [20]. Also, the AC50 in [4] is 5.95 µM (active).
As to `CCN(CC)C(=O)N(CC)CC`, the call in test [1], in [2], in test [3], in test [4], in test [5] and in [6] was inactive. Also, the outcome in test [7], in test [8], in test [9], in test [10], in test [11] and in test [12] was inactive. The compound was called inactive in [13], in test [14], in test [15], in test [16], in test [17] and in test [18]. Moreover, the call in test [19] and in [20] was inactive.
On to `CCCN(CCC)S(=O)(=O)c1ccc(C(=O)O)cc1`, for which the call in test [1], in test [2], in test [3], in [4], in [5] and in test [6] was inactive. For the same compound, the result in [7], in test [8], in test [9], in [10], in test [11] and in test [12] was inactive. The result in test [13], in test [14], in test [15], in [16], in test [17] and in test [18] was inactive. Further, the outcome in test [19] and in test [20] was inactive.
On to `CCOC(=O)c1ccc(N)cc1`, for which the compound was called inactive in test [1], in [2], in test [3], in [4], in [5] and in test [6]. Also, the result in test [7], in test [8], in [9], in [10], in test [11] and in [12] was inactive. Moreover, the call in test [13], in [14], in test [15], in test [16], in test [17] and in [18] was inactive. In addition, the compound was classed as inactive in [19] and in [20].
For `CCc1ccc(O)c(OC)c1`, the compound was classed as inactive in test [1], in test [2], in [3], in test [4], in [5] and in test [6]. Also, the compound was classed as inactive in [7], in test [8], in [9], in test [10], in [11] and in test [12]. Also, the compound was classed as inactive in test [13], in test [14], in test [15], in test [16], in test [17] and in test [18]. The compound was classed as inactive in test [19] and in [20].
